This passage reports Potency, activation and outcome results from PubChem BioAssay (NCATS).

A number with no mark means an inactive call. Records with an inconclusive call do not appear. A call without a number means that no potency is given here. The source made the active and inactive calls. Unless noted, calls come from the whole dose curve; as a rule, active = well fitted inhibition curve with a large enough effect; inconclusive = small, poorly fitted or top-dose-only effect; inactive = flat fitted curve, though single readings scatter.

In experiment [1] the target is DNA dC->dU-editing enzyme APOBEC-3G (Homo sapiens) (UniProt Q9HC16). The experiment in a line: qHTS for inhibitors of Vif-A3G interactions: Validation (AID 588379). In short, it runs like this:
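HeLa cells stably expressing Vif and A3G-eYFP, 700 cells/well, incubated overnight at 37 deg C, then exposed to compound overnight at 37 deg C. Inhibition of Vif-mediated degradation read as increased yellow fluorescence (Ex 488/Em 500-530) by laser-scanning cytometry.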

Experiment [2] deals with Androgen receptor (Homo sapiens) (UniProt P10275). Put plainly: qHTS assay for small molecule agonists of androgen receptor signaling (AID 588515; active = well fitted curve in the direction sought with a large enough effect in the signal ratio, with a control signal flat; the % refers to the signal ratio). The note with it: AR-UAS-bla HEK293, beta-lactamase ratio, agonist 16 h; hits give high values. In outline:
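EC50 and efficacy came from Hill fits of titrations (up to 92 uM) normalized to 30 nM R1881 as 100% and DMSO as 0%. Compound exposure was 16 h at 37 C on AR-UAS-bla HEK293 cells, with a 405/460/530 nm CCF4 fluorescence read.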

The target in experiment [3] is Glucocorticoid receptor (Homo sapiens) (UniProt P04150). The experiment in a line: qHTS assay for small molecule agonists of glucocorticoid receptor signaling (AID 588532; active = well fitted curve in the direction sought with a large enough effect in the signal ratio, with a control signal flat; the % refers to the signal ratio). The note with it: HeLa MMTV-bla, beta-lactamase ratio, agonist, 18 h; hits give high values; percent of dexamethasone control, DMSO zero. In outline:
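HeLa GRE-bla reporter cells; 18 h compound exposure at 37 C; 2 h CCF4 loading at room temperature; fluorescence at 460 and 530 nm; EC50 by Hill equation.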
On the technique in general: qHTS replaces the single test concentration by a dilution series.

The target in experiment [4] is Vitamin D3 receptor (Homo sapiens) (UniProt P11473). Put plainly: qHTS assay for small molecule agonists of vitamin D receptor signaling (AID 588543; calls by dose curve). In outline: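 Measured: β-lactamase reporter activity (CCF4, 405 nm excitation, 460/530 nm emission) in HEK293T VDR-UAS-bla cells after 16 h compound exposure at 37 °C. Normalization against 50 nM 1α,25-dihydroxyvitamin D3 and DMSO; Hill-fit EC50.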
Vitamin D3 receptor (Homo sapiens), sequence (P11473 whole entry, looked up): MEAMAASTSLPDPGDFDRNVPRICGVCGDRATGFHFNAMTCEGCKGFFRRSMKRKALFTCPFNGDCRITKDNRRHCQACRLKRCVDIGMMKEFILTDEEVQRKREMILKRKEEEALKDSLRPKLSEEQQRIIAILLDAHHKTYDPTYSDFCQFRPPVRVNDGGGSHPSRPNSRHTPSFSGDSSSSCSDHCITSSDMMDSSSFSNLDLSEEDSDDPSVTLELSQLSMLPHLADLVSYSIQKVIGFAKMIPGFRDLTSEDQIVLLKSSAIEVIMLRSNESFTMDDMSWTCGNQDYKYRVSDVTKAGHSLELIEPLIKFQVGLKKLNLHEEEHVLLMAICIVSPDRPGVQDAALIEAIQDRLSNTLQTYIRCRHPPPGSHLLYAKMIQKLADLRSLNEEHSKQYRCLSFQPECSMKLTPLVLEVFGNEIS

DNA dC->dU-editing enzyme APOBEC-3G (Homo sapiens), sequence (Q9HC16 whole entry, looked up): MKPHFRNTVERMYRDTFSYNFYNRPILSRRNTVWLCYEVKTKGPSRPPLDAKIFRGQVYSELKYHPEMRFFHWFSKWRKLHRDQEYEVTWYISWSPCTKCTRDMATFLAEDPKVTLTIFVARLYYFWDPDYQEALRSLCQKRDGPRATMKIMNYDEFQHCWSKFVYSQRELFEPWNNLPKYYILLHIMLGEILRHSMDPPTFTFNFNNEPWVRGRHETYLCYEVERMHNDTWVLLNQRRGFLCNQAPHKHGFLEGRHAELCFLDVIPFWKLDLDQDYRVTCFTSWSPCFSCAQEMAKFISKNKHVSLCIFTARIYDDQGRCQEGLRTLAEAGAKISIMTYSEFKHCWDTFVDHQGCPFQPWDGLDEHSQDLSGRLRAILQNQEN
Androgen receptor (Homo sapiens), sequence (P10275 whole entry, looked up): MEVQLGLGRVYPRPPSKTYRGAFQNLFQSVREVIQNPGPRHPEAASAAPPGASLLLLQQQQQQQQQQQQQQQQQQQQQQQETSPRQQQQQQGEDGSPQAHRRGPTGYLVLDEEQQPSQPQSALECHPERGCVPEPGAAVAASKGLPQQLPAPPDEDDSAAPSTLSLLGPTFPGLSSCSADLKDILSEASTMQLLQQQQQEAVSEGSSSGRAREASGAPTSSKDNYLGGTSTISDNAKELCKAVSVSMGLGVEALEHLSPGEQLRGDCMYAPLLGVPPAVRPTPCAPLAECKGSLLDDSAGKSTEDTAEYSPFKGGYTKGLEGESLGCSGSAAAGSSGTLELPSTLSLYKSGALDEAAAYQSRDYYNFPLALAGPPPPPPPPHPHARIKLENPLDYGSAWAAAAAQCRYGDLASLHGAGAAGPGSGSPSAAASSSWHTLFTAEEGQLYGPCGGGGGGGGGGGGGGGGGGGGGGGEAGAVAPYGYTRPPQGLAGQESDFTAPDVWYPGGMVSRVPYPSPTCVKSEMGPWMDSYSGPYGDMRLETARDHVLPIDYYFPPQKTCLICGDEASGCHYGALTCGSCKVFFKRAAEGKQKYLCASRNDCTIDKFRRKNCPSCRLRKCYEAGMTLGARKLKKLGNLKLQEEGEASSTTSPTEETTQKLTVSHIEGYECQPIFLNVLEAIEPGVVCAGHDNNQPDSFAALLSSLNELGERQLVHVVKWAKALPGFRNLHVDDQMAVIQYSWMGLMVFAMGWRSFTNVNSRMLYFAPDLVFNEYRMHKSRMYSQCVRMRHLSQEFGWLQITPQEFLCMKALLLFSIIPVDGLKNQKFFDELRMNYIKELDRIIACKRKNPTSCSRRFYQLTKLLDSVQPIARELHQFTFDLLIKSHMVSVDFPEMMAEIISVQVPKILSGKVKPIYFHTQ
Glucocorticoid receptor (Homo sapiens), sequence (P04150 whole entry, looked up): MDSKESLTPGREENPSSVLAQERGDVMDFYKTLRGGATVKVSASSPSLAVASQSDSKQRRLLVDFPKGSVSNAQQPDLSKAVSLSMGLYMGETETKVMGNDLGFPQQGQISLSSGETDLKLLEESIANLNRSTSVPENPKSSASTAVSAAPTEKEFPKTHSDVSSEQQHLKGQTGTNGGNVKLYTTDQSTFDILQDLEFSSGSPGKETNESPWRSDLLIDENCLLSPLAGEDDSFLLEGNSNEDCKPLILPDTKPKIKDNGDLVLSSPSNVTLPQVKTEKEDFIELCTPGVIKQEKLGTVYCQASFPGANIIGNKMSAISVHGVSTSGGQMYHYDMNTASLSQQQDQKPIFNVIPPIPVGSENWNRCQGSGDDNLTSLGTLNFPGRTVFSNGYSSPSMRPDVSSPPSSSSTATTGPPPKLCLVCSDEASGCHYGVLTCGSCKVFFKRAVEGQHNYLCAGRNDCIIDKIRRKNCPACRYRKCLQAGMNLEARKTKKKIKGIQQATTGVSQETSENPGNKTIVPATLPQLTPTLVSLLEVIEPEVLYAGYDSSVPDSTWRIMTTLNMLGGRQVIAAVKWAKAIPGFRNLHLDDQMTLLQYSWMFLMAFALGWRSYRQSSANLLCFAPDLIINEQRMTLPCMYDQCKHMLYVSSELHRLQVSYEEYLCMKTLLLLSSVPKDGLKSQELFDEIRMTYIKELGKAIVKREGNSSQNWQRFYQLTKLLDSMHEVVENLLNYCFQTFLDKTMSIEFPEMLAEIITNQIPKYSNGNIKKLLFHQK

For the compound `CC1CCN(CC[C@H]2CCCN2S(=O)(=O)c2cccc(O)c2)CC1`, the Potency result in experiment [1] was “inactive”.
In the case of `COc1ccccc1N1CCN(CCCCN2C(=O)c3ccccc3C2=O)CC1`, the Potency entry in experiment [1] was “inactive”.
The same measure, in the same setting: under `CN1CCN(c2nc3cc(C(F)(F)F)ccc3n3cccc23)CC1` stands “inactive”; under `CCCn1c(=O)c(C)cn2nc(N)nc12`, “inactive”.
As for `Cc1cccc(C(=O)NCN2CCN(c3ccccc3C#N)CC2)c1`, the Potency entry in experiment [1] was “inactive”.
Regarding `CC[C@@H]1Cc2cc(O)ccc2C2=C1c1ccc(O)cc1C[C@H]2CC`, the activation was -13.9% in experiment [2] and -4.83% in experiment [3]. The call in experiment [4] was inactive.
Consider `COc1ccc(CCN(C)CCc2ccc(OC)c(OC)c2)cc1OC`, for which the Potency result in experiment [1] was “inactive”.
For the compound `Cn1cc(C(=O)OCC2CCN(CCNS(C)(=O)=O)CC2)c2ccccc21`, in experiment [1], the Potency result is “inactive”.
